Experimental data published in the supplement of paper PMC10849652.
Targets with a hit are over-represented here; the source holds about 7,900 in all. About 0.6% of all pairs of compound and target were hits.

The targets below were run with C1=CC=C(C=C1)[C@H](COC2=CC3=C(C=C2)NC(=O)N3)NC(=O)C4=CC=CN(C4=O)CC5=CC(=C(C=C5)F)F (assay: log2 fold change, soluble protein after heating vs DMSO (PISA); higher = thermal stabilisation; K562 cells, 10 uM, 30 min; active = over 0.2 and 3.5 SD of the protein, either way, in both replicates (recomputed)).
In short: (§1)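 Aliquots of K562 cells (2×10^6 cells/mL) treated with 10 μM compound for 30 min were heated for 3 min over 48°C-58°C. After pooling and extraction in PBS with 0.5% NP-40 at 4°C, soluble protein from a 21,000xg, 90 min spin was quantified by TMTpro 16plex LC-MS/MS with channel sums equalised. Thermal stability is expressed against control samples, from duplicates, as a log2 fold change.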

Sequence of UniProt Q15629 (Q15629 whole entry, looked up): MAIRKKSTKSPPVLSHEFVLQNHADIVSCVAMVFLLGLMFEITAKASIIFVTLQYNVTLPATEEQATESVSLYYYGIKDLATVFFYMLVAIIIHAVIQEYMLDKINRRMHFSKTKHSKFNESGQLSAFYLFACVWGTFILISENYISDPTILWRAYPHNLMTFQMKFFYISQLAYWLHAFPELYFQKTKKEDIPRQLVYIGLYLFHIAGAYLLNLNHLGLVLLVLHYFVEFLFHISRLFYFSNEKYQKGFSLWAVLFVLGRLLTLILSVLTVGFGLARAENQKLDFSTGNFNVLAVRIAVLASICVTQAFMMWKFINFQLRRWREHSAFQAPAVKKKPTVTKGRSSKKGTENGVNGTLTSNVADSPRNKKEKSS
Sequence of UniProt Q96QU8 (Q96QU8 whole entry, looked up): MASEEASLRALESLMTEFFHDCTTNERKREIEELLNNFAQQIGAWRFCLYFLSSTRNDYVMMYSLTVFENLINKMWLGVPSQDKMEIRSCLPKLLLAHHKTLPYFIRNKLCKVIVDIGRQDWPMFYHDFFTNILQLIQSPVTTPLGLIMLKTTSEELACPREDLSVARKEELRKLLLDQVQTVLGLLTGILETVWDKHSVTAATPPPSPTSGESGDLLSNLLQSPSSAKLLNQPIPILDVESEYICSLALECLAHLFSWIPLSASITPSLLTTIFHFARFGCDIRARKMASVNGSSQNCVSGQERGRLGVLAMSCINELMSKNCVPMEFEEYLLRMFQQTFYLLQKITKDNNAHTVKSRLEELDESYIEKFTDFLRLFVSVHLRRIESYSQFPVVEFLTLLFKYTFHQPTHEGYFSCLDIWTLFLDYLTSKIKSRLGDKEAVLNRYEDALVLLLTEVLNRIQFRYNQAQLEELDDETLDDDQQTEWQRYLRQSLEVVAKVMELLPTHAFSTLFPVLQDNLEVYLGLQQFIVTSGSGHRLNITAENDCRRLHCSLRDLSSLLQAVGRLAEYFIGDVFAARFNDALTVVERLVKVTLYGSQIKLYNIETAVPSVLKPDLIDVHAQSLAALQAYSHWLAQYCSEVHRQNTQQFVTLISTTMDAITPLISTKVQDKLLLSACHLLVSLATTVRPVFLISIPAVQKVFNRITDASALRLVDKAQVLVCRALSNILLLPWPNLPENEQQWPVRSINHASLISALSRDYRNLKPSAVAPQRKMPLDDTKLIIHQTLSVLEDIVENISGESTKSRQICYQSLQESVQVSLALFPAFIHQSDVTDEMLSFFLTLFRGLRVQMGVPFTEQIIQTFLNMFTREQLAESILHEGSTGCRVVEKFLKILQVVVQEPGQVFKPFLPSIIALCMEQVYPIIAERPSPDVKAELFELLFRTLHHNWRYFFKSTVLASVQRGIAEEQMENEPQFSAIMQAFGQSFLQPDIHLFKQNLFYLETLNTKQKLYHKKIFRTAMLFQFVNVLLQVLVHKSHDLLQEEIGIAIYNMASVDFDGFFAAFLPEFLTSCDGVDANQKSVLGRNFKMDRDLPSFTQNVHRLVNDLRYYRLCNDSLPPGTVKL
Sequence of UniProt P49754 (P49754 whole entry, looked up): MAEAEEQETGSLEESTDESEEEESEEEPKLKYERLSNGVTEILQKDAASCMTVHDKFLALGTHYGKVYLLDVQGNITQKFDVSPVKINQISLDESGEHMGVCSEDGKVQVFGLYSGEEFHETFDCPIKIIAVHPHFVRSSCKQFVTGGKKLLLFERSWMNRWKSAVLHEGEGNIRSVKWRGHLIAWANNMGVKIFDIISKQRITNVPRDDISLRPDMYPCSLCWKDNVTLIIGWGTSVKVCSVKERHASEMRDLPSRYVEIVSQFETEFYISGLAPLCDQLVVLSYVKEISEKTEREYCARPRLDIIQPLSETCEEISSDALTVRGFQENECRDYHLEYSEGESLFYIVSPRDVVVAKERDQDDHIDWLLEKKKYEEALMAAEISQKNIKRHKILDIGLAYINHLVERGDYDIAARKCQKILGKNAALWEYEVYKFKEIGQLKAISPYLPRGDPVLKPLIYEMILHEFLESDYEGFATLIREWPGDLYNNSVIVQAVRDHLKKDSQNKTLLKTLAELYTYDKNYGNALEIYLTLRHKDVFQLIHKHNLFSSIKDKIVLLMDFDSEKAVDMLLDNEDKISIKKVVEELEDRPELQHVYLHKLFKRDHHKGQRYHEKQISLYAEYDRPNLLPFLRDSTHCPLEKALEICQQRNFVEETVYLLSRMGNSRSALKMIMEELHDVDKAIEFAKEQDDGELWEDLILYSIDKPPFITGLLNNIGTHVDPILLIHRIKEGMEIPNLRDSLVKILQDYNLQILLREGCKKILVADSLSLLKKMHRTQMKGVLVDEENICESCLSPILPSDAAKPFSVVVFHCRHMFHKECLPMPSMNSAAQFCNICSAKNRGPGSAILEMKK
Sequence of UniProt O94874 (O94874 whole entry, looked up): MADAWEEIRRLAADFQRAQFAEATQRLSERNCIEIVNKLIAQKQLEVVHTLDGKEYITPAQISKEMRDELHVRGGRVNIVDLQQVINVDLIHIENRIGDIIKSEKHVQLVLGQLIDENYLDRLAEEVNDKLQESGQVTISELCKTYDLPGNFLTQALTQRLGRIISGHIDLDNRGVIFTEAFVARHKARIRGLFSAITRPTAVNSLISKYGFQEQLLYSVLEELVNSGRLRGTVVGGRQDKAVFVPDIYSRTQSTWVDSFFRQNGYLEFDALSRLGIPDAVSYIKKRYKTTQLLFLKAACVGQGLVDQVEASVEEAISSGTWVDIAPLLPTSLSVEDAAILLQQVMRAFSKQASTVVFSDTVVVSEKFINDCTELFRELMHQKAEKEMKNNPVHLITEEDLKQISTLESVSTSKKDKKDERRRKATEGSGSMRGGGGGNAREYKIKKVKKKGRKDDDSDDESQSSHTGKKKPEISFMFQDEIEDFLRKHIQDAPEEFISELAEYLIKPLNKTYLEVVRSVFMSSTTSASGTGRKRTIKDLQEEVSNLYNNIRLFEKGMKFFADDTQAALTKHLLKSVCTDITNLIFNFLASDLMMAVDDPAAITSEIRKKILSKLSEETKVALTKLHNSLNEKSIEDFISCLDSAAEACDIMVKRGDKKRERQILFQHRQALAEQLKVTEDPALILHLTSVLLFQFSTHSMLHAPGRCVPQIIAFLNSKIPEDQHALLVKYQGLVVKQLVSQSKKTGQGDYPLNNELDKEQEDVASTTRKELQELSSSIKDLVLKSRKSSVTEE
Sequence of UniProt O43156 (O43156 whole entry, looked up): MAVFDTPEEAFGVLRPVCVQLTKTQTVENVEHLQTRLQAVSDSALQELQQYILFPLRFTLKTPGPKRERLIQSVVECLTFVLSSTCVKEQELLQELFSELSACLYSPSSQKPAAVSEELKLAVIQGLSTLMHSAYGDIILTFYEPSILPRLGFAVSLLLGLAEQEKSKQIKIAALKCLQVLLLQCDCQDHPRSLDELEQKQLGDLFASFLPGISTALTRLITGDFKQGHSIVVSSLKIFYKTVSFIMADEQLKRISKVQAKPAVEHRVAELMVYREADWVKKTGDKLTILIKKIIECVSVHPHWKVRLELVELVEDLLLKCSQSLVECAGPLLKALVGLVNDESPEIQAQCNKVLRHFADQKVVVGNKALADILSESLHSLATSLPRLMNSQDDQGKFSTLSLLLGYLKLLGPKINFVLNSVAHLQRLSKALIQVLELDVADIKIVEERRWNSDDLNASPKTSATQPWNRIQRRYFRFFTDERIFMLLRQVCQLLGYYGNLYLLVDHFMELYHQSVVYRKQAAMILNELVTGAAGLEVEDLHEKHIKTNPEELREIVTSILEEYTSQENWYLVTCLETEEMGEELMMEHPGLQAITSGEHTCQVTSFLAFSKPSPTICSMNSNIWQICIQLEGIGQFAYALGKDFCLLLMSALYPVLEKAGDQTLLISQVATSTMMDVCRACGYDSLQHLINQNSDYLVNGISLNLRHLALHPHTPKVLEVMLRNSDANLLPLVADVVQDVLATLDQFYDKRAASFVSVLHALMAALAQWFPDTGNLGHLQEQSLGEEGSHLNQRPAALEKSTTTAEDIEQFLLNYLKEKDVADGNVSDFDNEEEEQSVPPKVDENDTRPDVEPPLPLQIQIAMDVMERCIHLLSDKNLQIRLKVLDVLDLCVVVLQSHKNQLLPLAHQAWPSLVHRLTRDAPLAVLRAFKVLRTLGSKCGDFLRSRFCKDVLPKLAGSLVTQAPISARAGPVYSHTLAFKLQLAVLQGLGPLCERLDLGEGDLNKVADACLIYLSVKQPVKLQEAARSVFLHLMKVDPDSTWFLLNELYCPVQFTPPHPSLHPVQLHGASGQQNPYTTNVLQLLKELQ
Sequence of UniProt Q9UGM6 (Q9UGM6 whole entry, looked up): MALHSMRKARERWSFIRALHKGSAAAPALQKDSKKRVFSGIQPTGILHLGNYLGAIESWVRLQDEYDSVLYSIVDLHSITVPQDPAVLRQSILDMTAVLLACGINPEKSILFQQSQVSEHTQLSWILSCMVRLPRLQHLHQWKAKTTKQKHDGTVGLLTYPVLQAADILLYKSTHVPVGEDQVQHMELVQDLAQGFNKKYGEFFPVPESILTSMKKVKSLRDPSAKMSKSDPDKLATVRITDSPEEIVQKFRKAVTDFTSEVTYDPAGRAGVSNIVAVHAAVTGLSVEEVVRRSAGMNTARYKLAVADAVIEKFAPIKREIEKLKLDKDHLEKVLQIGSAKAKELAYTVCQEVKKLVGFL
Sequence of UniProt Q86WV6 (Q86WV6 whole entry, looked up): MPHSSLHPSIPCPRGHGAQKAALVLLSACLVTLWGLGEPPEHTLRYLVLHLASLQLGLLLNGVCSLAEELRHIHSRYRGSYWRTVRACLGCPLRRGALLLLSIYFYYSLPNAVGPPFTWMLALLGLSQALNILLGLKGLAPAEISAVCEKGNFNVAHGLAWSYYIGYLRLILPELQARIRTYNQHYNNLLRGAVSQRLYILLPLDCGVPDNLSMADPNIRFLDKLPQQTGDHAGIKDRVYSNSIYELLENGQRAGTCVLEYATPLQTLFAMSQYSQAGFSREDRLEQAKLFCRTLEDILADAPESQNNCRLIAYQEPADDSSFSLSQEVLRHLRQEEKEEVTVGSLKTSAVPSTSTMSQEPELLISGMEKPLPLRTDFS

Target	log2 fold change
TTC38 (UniProt Q5R3I4)	0.046 (inactive)
TSFM (UniProt P43897)	-0.17 (inactive)
VPS8 (UniProt Q8N3P4)	-0.08 (inactive)
TXNRD1 (UniProt Q16881)	-0.066 (inactive)
TUBA4A (UniProt C9JJQ8)	-0.081 (inactive)
WARS2 (UniProt Q9UGM6)	-0.025 (inactive)
UBA52 (UniProt P62987)	0.088 (inactive)
TMEM164 (UniProt Q5U3C3)	-0.195 (inactive)
XPO6 (UniProt Q96QU8)	0.35 (inactive)
TTI1 (UniProt O43156)	-0.034 (inactive)
TOP2A isoform 4 (UniProt P11388)	0.157 (inactive)
UBAP2L isoform 1 (UniProt Q14157)	0.038 (inactive)
UFL1 (UniProt O94874)	-0.072 (inactive)
XRCC5 (UniProt P13010)	-0.136 (inactive)
VTI1B (UniProt Q9UEU0)	0.015 (inactive)
TMEM173 (UniProt Q86WV6)	-0.035 (inactive)
WBP4 (UniProt O75554)	0.012 (inactive)
VDAC1 (UniProt P21796)	0.047 (inactive)

Target	log2 fold change
TRAPPC2L (UniProt Q9UL33)	-0.014 (inactive)
TRAM1 (UniProt Q15629)	-0.167 (inactive)
WASHC3 (UniProt Q9Y3C0)	0.015 (inactive)
TMEM106B (UniProt Q9NUM4)	0.039 (inactive)
VPS41 (UniProt P49754)	-0.028 (inactive)
UFD1 isoform 1 (UniProt Q92890)	-0.011 (inactive)
TMEM208 (UniProt Q9BTX3)	-0.101 (inactive)
UBE2Q1 (UniProt Q7Z7E8)	-0.041 (inactive)
TOMM20 (UniProt Q15388)	0.021 (inactive)
UPF3B (UniProt Q9BZI7)	0.259 (inactive)
TUT4 (UniProt Q5TAX3)	-0.029 (inactive)
TRMT2A (UniProt Q8IZ69)	-0.008 (inactive)
VPS35L (UniProt Q7Z3J2)	-0.046 (inactive)
WDR61 (UniProt Q9GZS3)	-0.035 (inactive)
TMEM219 (UniProt Q86XT9)	0.066 (inactive)
UBA6	-0.018 (inactive)
USP34 (UniProt Q70CQ2)	-0.083 (inactive)
UBE4B isoform 4 (UniProt O95155)	-0.019 (inactive)

Each target was assayed with CC1=C(SC2=C1C(=N[C@H](C3=NN=C(N32)C)CC(=O)N)C4=CC=C(C=C4)Cl)C in the same assay as above.
In short: as §1

Target	log2 fold change
TTC38 (UniProt Q5R3I4)	0.049 (inactive)
TSFM (UniProt P43897)	0.03 (inactive)
VPS8 (UniProt Q8N3P4)	0.106 (inactive)
TXNRD1 (UniProt Q16881)	0.086 (inactive)
TUBA4A (UniProt C9JJQ8)	0.036 (inactive)
WARS2 (UniProt Q9UGM6)	-0.009 (inactive)
UBA52 (UniProt P62987)	-0.301 (inactive)
TMEM164 (UniProt Q5U3C3)	-0.047 (inactive)
XPO6 (UniProt Q96QU8)	0.019 (inactive)
TTI1 (UniProt O43156)	0.136 (inactive)
TOP2A isoform 4 (UniProt P11388)	-0.322 (inactive)
UBAP2L isoform 1 (UniProt Q14157)	0.004 (inactive)
UFL1 (UniProt O94874)	0.012 (inactive)
XRCC5 (UniProt P13010)	-0.019 (inactive)
VTI1B (UniProt Q9UEU0)	-0.002 (inactive)
TMEM173 (UniProt Q86WV6)	0.045 (inactive)
WBP4 (UniProt O75554)	0.009 (inactive)
VDAC1 (UniProt P21796)	0.008 (inactive)

Target	log2 fold change
TRAPPC2L (UniProt Q9UL33)	-0.044 (inactive)
TRAM1 (UniProt Q15629)	-0.024 (inactive)
WASHC3 (UniProt Q9Y3C0)	-0.022 (inactive)
TMEM106B (UniProt Q9NUM4)	-0.022 (inactive)
VPS41 (UniProt P49754)	0.06 (inactive)
UFD1 isoform 1 (UniProt Q92890)	0.038 (inactive)
TMEM208 (UniProt Q9BTX3)	0.02 (inactive)
UBE2Q1 (UniProt Q7Z7E8)	0.061 (inactive)
TOMM20 (UniProt Q15388)	0.025 (inactive)
UPF3B (UniProt Q9BZI7)	-0.211 (inactive)
TUT4 (UniProt Q5TAX3)	-0.181 (inactive)
TRMT2A (UniProt Q8IZ69)	-0.042 (inactive)
VPS35L (UniProt Q7Z3J2)	-0.13 (inactive)
WDR61 (UniProt Q9GZS3)	0.04 (inactive)
TMEM219 (UniProt Q86XT9)	-0.023 (inactive)
UBA6	0 (inactive)
USP34 (UniProt Q70CQ2)	0.081 (inactive)
UBE4B isoform 4 (UniProt O95155)	0.03 (inactive)
